# GPT2 inh = GPT2 alanine aminotransferase inhibition; Recombinant GPT2, coupled pyruvate oxidase/HRP Amplex Red fluorescence; 0.25% of 100,000 active; Potency, µM (highest dose often 57.7 µM), for inactives: top-dose activity change, negative = inhibition, usual class: inhibitors; Q8TD30; note: nearly all actives have a fitted effect of over 60% in size
#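 Inhibition is scored from Amplex Red fluorescence generated when pyruvate oxidase and HRP act on pyruvate released by GPT2. Reactions contain 10ng/uL enzyme, 250uM a-KG and 2mM L-alanine and run 30 min at room temperature.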
# FLuc inh = inhibitors of firefly (Photinus pyralis) luciferase; P08659; Potency, µM (titrated, usually from 115 µM), actives largely listed as inhibitors; purified P. pyralis luciferase, luminescence, biochemical; AID 1347043; 2.5% of 76,000 active; note: nearly all actives have a fitted effect of over 65% in size
#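 Purified 10nM P. pyralis luciferase with 10uM D-luciferin and 10uM ATP in 50mM Tris acetate pH 7.5, 10mM Mg acetate, 0.01% Tween-20, 0.05% BSA. qHTS titration; luminescence read by CCD imager.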
# NIH3T3 tox = NIH 3T3 cell cytotoxicity; NIH 3T3 viability, CellTiter-Glo ATP luminescence, 48-72 h; Potency, µM (titrated, usually from 96.7 µM), without a hit: at the top dose activity change, negative = cytotoxicity, usual class: inhibitors; 4.3% of 94,000 active; note: nearly all actives have a fitted effect of over 55% in size
#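 Cytotoxicity was measured by CellTiter-Glo ATP luminescence after 48 or 72 h compound exposure at 37 °C. Mouse NIH 3T3 fibroblasts were seeded at 400 cells/well and dosed by 23 nL pin transfer.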
# hNpr1 antagonist = antagonists of human natriuretic peptide receptor Npr1. P16066. HEK293 hNpr1 GloSensor cGMP, ANP-stimulated luminescence. Potency, µM (top dose mostly 46.3 µM), inactives show at the top dose activity change, negative = inhibition, most hits filed as inhibitors. 1.6% of 76,000 active. AID 1347048; calls by dose curve; note: nearly all actives have a fitted effect of over 60% in size
# Target sequence (P16066 whole entry, looked up): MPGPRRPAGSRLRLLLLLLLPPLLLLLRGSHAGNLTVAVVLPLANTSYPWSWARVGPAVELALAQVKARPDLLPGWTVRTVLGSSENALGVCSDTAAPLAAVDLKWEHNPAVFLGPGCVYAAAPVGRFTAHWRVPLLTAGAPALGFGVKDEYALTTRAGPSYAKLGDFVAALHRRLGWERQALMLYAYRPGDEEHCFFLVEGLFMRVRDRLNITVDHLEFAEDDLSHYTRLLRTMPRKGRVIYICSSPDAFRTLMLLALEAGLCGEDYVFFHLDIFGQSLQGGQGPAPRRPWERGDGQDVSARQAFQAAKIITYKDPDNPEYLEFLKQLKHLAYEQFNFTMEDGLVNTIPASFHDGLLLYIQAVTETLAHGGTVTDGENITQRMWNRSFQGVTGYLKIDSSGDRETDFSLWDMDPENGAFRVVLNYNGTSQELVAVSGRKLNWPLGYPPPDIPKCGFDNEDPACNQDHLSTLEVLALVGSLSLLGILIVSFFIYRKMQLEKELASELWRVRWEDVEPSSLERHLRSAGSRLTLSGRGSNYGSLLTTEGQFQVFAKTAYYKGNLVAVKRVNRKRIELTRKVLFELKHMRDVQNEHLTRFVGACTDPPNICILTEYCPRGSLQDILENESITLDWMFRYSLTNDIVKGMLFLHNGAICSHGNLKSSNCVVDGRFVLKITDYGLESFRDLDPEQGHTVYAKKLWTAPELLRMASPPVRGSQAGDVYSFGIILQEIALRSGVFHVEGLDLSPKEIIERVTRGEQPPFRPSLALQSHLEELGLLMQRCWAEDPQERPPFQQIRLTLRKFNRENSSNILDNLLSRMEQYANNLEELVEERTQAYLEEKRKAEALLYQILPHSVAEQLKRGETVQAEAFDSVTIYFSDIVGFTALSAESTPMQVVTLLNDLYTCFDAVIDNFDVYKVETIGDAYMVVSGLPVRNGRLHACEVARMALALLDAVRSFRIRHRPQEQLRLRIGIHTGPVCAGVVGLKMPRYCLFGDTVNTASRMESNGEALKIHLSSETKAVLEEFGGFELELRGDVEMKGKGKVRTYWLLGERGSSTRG
#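 Compound pre-incubated 30 min at room temperature on GloSensor-loaded HEK293 cells stably carrying hNpr1 and the pGS-40F cGMP biosensor. Stimulation uses hNppA at 0.1 nM final; luminescence is taken at baseline and 20 min post-agonist.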
# HEK cytotox = kills HEK 293 cells; HEK 293 viability, ATP luminescence (CellTiter-Glo), 48-72 h; Potency, µM (series often up to 115 µM), for the others: top-dose activity change, negative = cytotoxicity, hits mostly inhibitors; 6.6% of 94,000 active; AID 1345083; note: nearly all actives have a fitted effect of over 60% in size
#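 Cells seeded first (HEK 293, 250 cells/well), then compound added by pintool. Incubation ran 48 or 72 hr at 37 degree Celsius. CellTiter-Glo was added and luminescence imaged after 10 min at room temperature.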
# * marks the source's active call; other numbers are inactive results; i = inactive; ? = inconclusive; . = no result given; [ ] = dose if it differs, or a comment. A selection: hits, their analogues and other compounds. The true share with any hit is near 10%. Unless noted, calls come from the whole dose curve; as a rule, active = well fitted curve in the direction sought with a large enough effect; inconclusive = small, poorly fitted or top-dose-only effect, or another doubt; inactive = no such curve, though single readings can be large; an effect the other way counts as inactive or inconclusive. % is set by controls: 0 for no effect and ±100 for the full control effect; potency is the fitted concentration of half-maximal effect.
SMILES,GPT2 inh,FLuc inh,NIH3T3 tox,hNpr1 antagonist,HEK cytotox
O=c1c2nc(-c3cccnc3)ccc2ncn1-c1ccc(F)cc1F,i,i,?,0%[70.6 µM],71µM*
Fc1ccccc1CN1CCNc2cnc(Nc3ccccc3)cc2C1,-84%[88.5 µM],i,?,?,100µM*
Cc1nnc(-c2cc(-c3ccccc3Oc3ccccc3)ccn2)n1C,-13%[88.5 µM],i,?,4%[70.6 µM],89µM*
C=CCOCC(O)CN1CCC(=O)N(C2CCCC2)Cc2c1ccc(OC)c2OCC=C (configuration not stated),.,.,-25%,.,?
COCCOC1CN(C2CCN(C(=O)c3ccco3)CC2)C12CCCCC2 (configuration not stated),-13%,i,-17%,-1%,-24%
O=C(NC1CCN(c2cc(-c3ccc(F)cc3)[nH]n2)CC1)c1ccc(OC(F)(F)F)cc1,i,i,28µM*,-20%,20µM*
COCc1ccc2c(c1)c(OC(C)(C)C(=O)NC1CCN(C)CC1)nn2CCC(C)C,-17%[88.5 µM],i,89µM*,3%[70.6 µM],?
COCCN1C[C@H]2COc3ccccc3[C@H]2N(C(=O)c2ccccc2OC)CCC1=O,.,.,?,.,-21%
C[C@@]12CO[C@@H](Cc3ccccc3)O[C@@H]1CC[C@]1(C)C2CC[C@@H](O)[C@H]1CC(=O)NCc1cc(F)cc(F)c1 (some centres not stated),-18%,i,40µM*,-15%,40µM*
CCc1ccccc1S(=O)(=O)N1CCN(C2CCN(Cc3ccccn3)C2=O)CC1 (configuration not stated),0%,i,-26%,-12%,-25%
CNCC(=O)N1CCC2(CC1)CN(Cc1ccccc1)CC2CO (configuration not stated),i,i,i,-15%,i
CCN1c2cc(C(=O)Nc3ccc(OC(F)(F)F)cc3)ccc2C(=O)N2CCCCCC21 (configuration not stated),-16%,i,25µM*,-24%,32µM*
CCOC(=O)C1CCCN(C(=O)c2ccc3nc(-c4ccncc4)oc3c2)C1 (configuration not stated),-2%,.,?,.,45µM*
COc1ccccc1-c1cc2c(ccn2C)c(C(=O)NCCc2cnc[nH]2)n1,3%[88.5 µM],i,?,-2%[70.6 µM],?
COc1ccccc1-c1cccc(C(=O)N2CCC[C@H]2C(=O)NC2CC2)c1,i,.,-1%,.,3%
CCN1c2cc(C(=O)Nc3ccc(OC(F)(F)F)cc3)ccc2C(=O)N2CCCCC21 (configuration not stated),i,i,?,-1%,-17%
Cc1ccc2nc(C3CCCN(Cc4cccc(-c5cccs5)c4)C3)[nH]c(=O)c2c1 (configuration not stated),-3%,i,?,?,?
O=C(c1ccc(F)cc1)N1CCCC(C(=O)N2CCC(c3nc4ncccc4[nH]3)C2)C1 (configuration not stated),-28%,.,3%,.,i
COc1ccc(OC)c(CNC(=O)c2ccc3c(c2)C(O)CCCCCN3C)c1 (configuration not stated),i,i,?,-5%,?
COc1ccc(CN2Cc3[nH]nc(-c4ccccc4Oc4ccccc4)c3CC2=O)cc1,i,i,?,-11%[70.6 µM],?
COc1ccc(F)cc1-c1ccc(CN2CCCCC2C(=O)NCc2ccccc2)cc1 (configuration not stated),.,.,?,.,32µM*
O=C(Nc1cccc(Br)c1)N1CCC2(CC1)SCC(=O)N2Cc1ccco1,-2%,?,16µM*,?,28µM*
CCn1cc(-c2ccc(C)cc2)cc1C(=O)N1CCCN(C)CC1,i,i,?,-10%,79µM*
CCCNC(=O)N1CC(Oc2cccc(-c3nc(-c4ccccc4)no3)c2)C1,4%,i,-23%,-2%,28µM*
Cc1nc(CN2Cc3nc(-c4ccc5c(c4)OCO5)ccc3OCC2=O)cs1,-17%[88.5 µM],i,?,0%[70.6 µM],?
SMILES,GPT2 inh,FLuc inh,NIH3T3 tox,hNpr1 antagonist,HEK cytotox
Cc1ccc2c(C)c(C(=O)N3C[C@@H](NS(C)(=O)=O)[C@H](C(C)C)C3)oc2c1,-43%,i,?,0%,45µM*
O=C(Nc1ccc2c(c1)OCO2)C1CCc2sc(C(=O)N3CCCC3)cc2C1 (configuration not stated),2%,?,22µM*,?,32µM*
c1cc(-c2cc3c(ccn3Cc3ccncc3)c(N3CCOCC3)n2)c2cn[nH]c2c1,i,i,14µM*,-18%[70.6 µM],89µM*
CCOc1ccc(NC(=O)Cn2ccn3nc4c(c3c2=O)CC(C)CC4)cc1 (configuration not stated),-6%,i,32µM*,2%,40µM*
CC(C)NC(=O)N1CCCC(c2noc(COc3ccccc3)n2)C1 (configuration not stated),i,i,-16%,-1%,-8%
CC1Oc2ccc(NC(=O)c3ccc(F)cc3F)cc2CN(CCc2ccccc2)C1=O (configuration not stated),-8%,i,-26%,3%,?
CCn1ccnc1CN1CCCC1C(=O)Nc1ccc(-c2cccc(F)c2)cc1 (configuration not stated),-17%,i,?,-3%,35µM*
O=C(NCc1ccc(Cl)cc1)c1cn2cc(-c3ccc(F)cc3)sc2n1,i,.,?,.,28µM*
Cc1cccc(CC(=O)N2CCC(Cc3nc(-c4ccccc4)no3)CC2)c1,i,i,?,-26%,?
CCc1nc2c(c(-c3ccc(Cl)cc3)n1)CN(C(=O)c1cccc(Cl)c1)CC2,i,i,?,-16%,-22%
O=C(COc1ccccc1)N[C@H]1CO[C@H]2[C@@H]1OC[C@@H]2n1nnnc1Oc1ccc(-n2cncn2)cc1,-24%,i,-23%,2%,4%
CC(C)NS(=O)(=O)c1ccc2c(c1)nc(-c1cc(C(C)(C)C)[nH]n1)n2C(C)C,i,i,?,-1%,45µM*
O=C(NCc1cccc(C(F)(F)F)c1)c1cn2cc(-c3ccccc3)sc2n1,?,.,-26%,.,45µM*
CC(C)CC(=O)Nc1ccc2c(c1)CCC(=O)N2CC(C)C,-21%,i,-22%,2%,?
O=C(Cc1c[nH]c2ncc(-c3ccccc3)cc12)NCc1ccncc1,1%[88.5 µM],i,28µM*,2%[70.6 µM],?
CCCCN1CCN(C(=O)c2csc(N3CCN(c4cccc(Cl)c4)CC3)n2)CC1,1%,i,?,-30%,22µM*
COC(=O)N[C@@H]1C[C@H]2C[C@@H](C(C)C)OC[C@@]2(c2ccccc2)C1,.,.,-28%,.,?
CN(C)c1ccc(-c2nnc([C@H]3CCN(CC4CC4)C3)o2)cc1,i,i,0%[138 µM],8%[70.6 µM],-20%[172 µM]
